Screens from PubChem BioAssay.
G9a block: blocks human histone lysine methyltransferase G9a. Q96KQ7. G9a H3K9 monomethylation, AlphaScreen, 2 h. Potency, µM (top dose mostly 102 µM), inactives show at the highest dose activity, negative = inhibition, most hits filed as inhibitors. hit rate 8.8% among 350,000; also: % is scaled to controls: 0 for no effect and ±100 for the full control effect; nearly all actives have a fitted effect of over 75% in size
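Quantitative HTS format: methyltransferase activity on a biotin-tagged H3K9 peptide is measured by AlphaScreen, using a rabbit anti-monomethyl-H3K9 antibody with streptavidin donor and anti-IgG acceptor beads. Final levels are 20 nM enzyme, 500 nM peptide, 20 uM SAM; 2 h RT.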
ALOX12 inh: ALOX12 (human) lipoxygenase inhibition. purified 12hLO, xylenol orange hydroperoxide absorbance. AID 1671190. P18054. Potency, µM (series often up to 108 µM), inactives show at the top dose activity change, negative = inhibition, actives largely listed as inhibitors. hit rate 1.1% among 580,000; also: % is scaled to controls: 0 for no effect and ±100 for the full control effect
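Purified human 12hLO (150 nM final) in 25 mM Hepes, 0.01% Triton X-100, pH 7.0 was preincubated 15 min at room temperature with compound. Then 40 uM arachidonic acid was added, 30 min. Hydroperoxide was read by Fe-XO absorbance ratio 573/405 nm.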
BAZ2B inh: BAZ2B (human) inhibition; Q9UIF8; AlphaScreen BAZ2B-H3K14Ac peptide displacement; Potency, µM (series often up to 114 µM), inactives show at the highest dose activity change, negative = inhibition, most hits filed as inhibitors; hit rate 4.4% among 360,000; also: % is scaled to controls: 0 for no effect and ±100 for the full control effect; nearly all actives have a fitted effect of over 60% in size
Target sequence (Q9UIF8 whole entry, looked up): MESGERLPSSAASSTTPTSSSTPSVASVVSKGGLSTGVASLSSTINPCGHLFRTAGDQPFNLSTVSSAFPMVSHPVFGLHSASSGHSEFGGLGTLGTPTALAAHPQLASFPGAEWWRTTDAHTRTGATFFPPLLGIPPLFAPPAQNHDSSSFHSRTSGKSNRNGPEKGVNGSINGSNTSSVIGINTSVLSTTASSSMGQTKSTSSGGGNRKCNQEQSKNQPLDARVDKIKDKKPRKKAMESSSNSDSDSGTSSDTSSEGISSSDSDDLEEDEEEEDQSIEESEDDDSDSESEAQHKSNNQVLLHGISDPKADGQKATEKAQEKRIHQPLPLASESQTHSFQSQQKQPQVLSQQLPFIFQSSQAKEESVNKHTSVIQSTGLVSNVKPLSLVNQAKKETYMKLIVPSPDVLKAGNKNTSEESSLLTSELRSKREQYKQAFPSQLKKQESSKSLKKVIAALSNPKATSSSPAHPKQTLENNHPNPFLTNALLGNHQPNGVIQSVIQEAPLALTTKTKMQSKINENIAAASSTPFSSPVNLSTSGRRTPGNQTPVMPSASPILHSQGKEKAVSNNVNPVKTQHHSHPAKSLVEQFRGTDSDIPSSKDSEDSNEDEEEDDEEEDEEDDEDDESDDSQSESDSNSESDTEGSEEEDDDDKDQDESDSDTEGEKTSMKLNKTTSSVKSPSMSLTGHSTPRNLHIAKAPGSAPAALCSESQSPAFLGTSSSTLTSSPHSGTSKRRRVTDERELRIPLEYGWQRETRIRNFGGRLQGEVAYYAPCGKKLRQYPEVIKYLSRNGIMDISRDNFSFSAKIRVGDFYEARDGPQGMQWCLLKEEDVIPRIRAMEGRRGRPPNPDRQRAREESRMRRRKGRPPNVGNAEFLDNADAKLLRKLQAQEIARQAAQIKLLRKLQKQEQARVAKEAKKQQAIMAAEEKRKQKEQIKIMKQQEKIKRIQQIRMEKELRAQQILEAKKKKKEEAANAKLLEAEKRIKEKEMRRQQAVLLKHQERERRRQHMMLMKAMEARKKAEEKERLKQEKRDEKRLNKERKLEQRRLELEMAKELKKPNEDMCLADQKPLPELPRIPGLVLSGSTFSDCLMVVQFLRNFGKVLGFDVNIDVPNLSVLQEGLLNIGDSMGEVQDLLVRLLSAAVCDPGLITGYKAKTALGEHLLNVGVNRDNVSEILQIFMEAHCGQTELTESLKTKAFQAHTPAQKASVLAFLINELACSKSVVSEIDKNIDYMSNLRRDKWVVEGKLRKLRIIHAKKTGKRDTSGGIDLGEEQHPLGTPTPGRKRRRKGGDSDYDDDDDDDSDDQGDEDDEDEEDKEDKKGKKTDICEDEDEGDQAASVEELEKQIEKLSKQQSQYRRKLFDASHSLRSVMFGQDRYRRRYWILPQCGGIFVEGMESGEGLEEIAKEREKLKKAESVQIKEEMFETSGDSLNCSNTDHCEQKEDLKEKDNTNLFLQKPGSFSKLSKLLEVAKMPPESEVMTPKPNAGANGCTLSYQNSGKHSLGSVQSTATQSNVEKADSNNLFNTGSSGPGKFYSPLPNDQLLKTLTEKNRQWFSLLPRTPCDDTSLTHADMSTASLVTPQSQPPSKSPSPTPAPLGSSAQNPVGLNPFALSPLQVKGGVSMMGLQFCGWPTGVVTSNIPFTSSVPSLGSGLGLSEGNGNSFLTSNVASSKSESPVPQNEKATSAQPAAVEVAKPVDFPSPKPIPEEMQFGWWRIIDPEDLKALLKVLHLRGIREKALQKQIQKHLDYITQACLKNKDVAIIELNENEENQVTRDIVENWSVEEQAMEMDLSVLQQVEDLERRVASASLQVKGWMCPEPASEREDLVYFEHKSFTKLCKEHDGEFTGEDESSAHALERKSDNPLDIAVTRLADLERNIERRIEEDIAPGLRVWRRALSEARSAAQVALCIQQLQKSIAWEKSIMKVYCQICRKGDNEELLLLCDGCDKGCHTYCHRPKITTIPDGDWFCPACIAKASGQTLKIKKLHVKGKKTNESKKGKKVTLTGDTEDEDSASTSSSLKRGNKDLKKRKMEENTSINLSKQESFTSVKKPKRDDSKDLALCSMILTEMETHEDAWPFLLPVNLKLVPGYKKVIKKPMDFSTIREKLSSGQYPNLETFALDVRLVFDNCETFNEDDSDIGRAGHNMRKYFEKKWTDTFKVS
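BAZ2B (50 nM) with biotin-H3(5-23)K14Ac peptide (50 nM) in PBS pH 7.4, 0.01% Tween-20, preformed 30 min, then compound 30 min at room temperature; top concentration 110uM. AlphaScreen streptavidin donor/nickel chelate acceptor beads (10 ug/mL final), 20 min dark, signal read.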
JMJD2A Tudor inh: inhibitors of human JMJD2A Tudor domain | AID 504339 | Potency, µM (doses to about 114 µM), without a hit: at the highest dose activity change, negative = inhibition, most hits filed as inhibitors | AlphaScreen JMJD2A-Tudor / H3K4me3 peptide binding | hit rate 4.4% among 390,000 | O75164; also: % is scaled to controls: 0 for no effect and ±100 for the full control effect; nearly all actives have a fitted effect of over 50% in size
Sfp inh: inhibitors of Bacillus subtilis Sfp phosphopantetheinyl transferase. Potency, µM, without a hit: largest response in the series, negative = inhibition, actives largely listed as inhibitors. Q9F4F7. hit rate 3.5% among 310,000. Biochemical Sfp PPTase activity, qHTS. AID 1490;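 also: the enzyme is Sfp with the accession as filed and its product quenches rhodamine fluorescence; 0% = enzyme reaction without inhibitor and -100% = no enzyme wells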
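Step 1, compound plus 15 nM Sfp-PPTase, 15 min, room temperature. Step 2, add rhodamine-CoA (5 uM) and BHQ-2-YbbR (12.5 uM). Step 3, read 525/598 nm fluorescence at 0 and 30 min.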
HP1b binding inh: HP1-beta chromodomain-methylated histone interaction inhibition; P83916; AlphaScreen HP1-beta / biotin-H3K9me3 peptide binding; Potency, µM (highest dose often 114 µM), for the others: at the highest dose activity change, negative = inhibition, hits mostly inhibitors; hit rate 0.56% among 390,000; AID 540317; also: nearly all actives have a fitted effect of over 70% in size
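Compound inhibition of the preformed complex between 50 nM HP1-beta and 50 nM biotinylated H3K9me3 peptide was read by AlphaScreen. Buffer was PBS pH 7.4 with 0.01% Tween-20. Incubations ran 30 min at room temperature, with 10 ug/mL donor/acceptor beads.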
Active calls of the source: *; ? = inconclusive; . = no result given; ! = a repeat was not active; [ ] = another dose, or the depositor's remark. Sampled rows, rich in hits. Any-hit rate of the full collection: about 8.7%. Calls follow the shape of the dose curve; as a rule, active = well fitted curve in the direction sought with a large enough effect; inconclusive = small, poorly fitted or top-dose-only effect, or another doubt; inactive = no such curve, though single readings can be large; an effect the other way counts as inactive or inconclusive. Potency is read from the fitted curve at half-maximal effect.

SMILES | G9a block | ALOX12 inh | BAZ2B inh | JMJD2A Tudor inh | Sfp inh | HP1b binding inh
Cc1ccc(S(=O)(=O)N2CCN(C(=O)COC(=O)c3ccc(Br)o3)CC2)c(C)c1 | 24%[2.33 µM] | -18% | 7% | -23% | . | 1%
O=C(O)CCc1ccc(-c2ccccc2)n1-c1cccc(O)c1 | ? | ? | -35% | ? | -17% | -6%
COc1ccc(/C=N/NC(=S)Nc2cccc(C(=O)O)c2)cc1 | 15% | ? | 11% | -17% | -25% | -7%
N#CC1=C2SCN(Cc3ccccc3)CN2C(=O)CC1c1ccccc1F (stereo not drawn) | 1.8µM* | . | -38% | 79µM* | 2µM* | ?
CC(=O)NCCCCCC(=O)NCC(C)(c1ccccc1)c1ccccc1 | . | -5% | . | . | . | .
CCCCNC(=O)CS(=O)Cc1nc(-c2cccs2)oc1C (stereo not drawn) | 50µM* | -4% | -2% | -9% | 12% | 35%
O=[N+]([O-])c1ccc([C@H](O)[C@H](CO)N=Cc2ccccc2O)cc1 | 8.9µM* | 12% | -2% | -27% | -14% | 50%
O=C1ON=C(c2ccccc2)/C1=C/c1ccc(-c2ccccc2[N+](=O)[O-])o1 | 7.1µM* | 4µM* | 22µM* | 28µM* | ? | 50µM*
Cc1ccc(-c2nc(N)sc2C)cc1 | 50µM* | 2% | ? | -16% | 7% | 7%
c1csc(CNc2ccnc(-c3ccc4c(c3)OCO4)n2)c1 | -4%[0.501 µM] | ? | . | . | ? | .
O=C(/C=C/C(Cl)(Cl)Cl)Nc1ccc(Cl)cc1 | . | ? | . | -3% | . | 48%
CN1CCc2nc3sc(C(=O)Nc4ccccc4C(F)(F)F)c(N)c3cc2C1 | 13µM* | -7% | ? | ? | . | 14%
CCCc1sc(N/N=C/c2ccccn2)nc1-c1ccc(Br)cc1 | -5%[59 µM] | -28% | -33% | 50µM* | 1% | 6%
C=CCNc1nc(C(=O)OCc2ccc(F)cc2)cs1 | . | 0% | . | . | . | .
CC(C)(C)OC(=O)[C@H]1[C@H](c2ccc([N+](=O)[O-])cc2)C2(C(=O)c3ccccc3C2=O)C2c3ccccc3C=NN21 (stereo partly drawn) | 14µM* | -26% | 40µM* | ? | -15% | -32%
CN(C)c1ccc(CNC(=O)CN2C(=O)CSc3ccc(S(=O)(=O)N4CCCC4)cc32)cc1 | 11µM* | 3% | ? | ? | . | -23%
COc1cc2c(C(=O)NCc3ccc(C)o3)cn(CC(C)C)c(=O)c2cc1OC | 45µM* | -10% | 4%[57.1 µM] | -21% | 45µM* | 10%
C=CCn1c(OCc2ccccc2)n[nH]c1=S | 8.9µM* | 0% | -17% | 3.2µM* | -4% | ?
COC(=O)C1CCCN1S(=O)(=O)c1ccc(F)cc1Cl (stereo not drawn) | . | -11% | . | . | . | .
Nn1c(SCC(=O)Nc2ccc3c(c2)OCCO3)nnc(CCC(=O)O)c1=O | 3% | -13% | -2% | 20µM* | 6% | 5%
O=[N+]([O-])c1ccc2nc(-c3ccccc3)[nH]c2c1 | 20%[59 µM] | ? | -3% | -26% | 7% | -5%
COc1ccc(/C(C)=N\Nc2nc(-c3ccccc3)cc(=O)[nH]2)cc1 | 8.9µM* | 4% | 11% | ? | -4% | 23%
CCOC(=O)CC1=NN(c2ccccc2)C(=O)/C1=C\c1ccc(OC)cc1OC | 10µM* | ? | 11µM* | 14µM* | -17% | 16µM*
Cc1c(CN2CCN(Cc3cccs3)C(CCO)C2)cnn1C (stereo not drawn) | . | 31% | . | . | . | .
N[C@@H](CO)C(=O)O | . | ? | . | . | 63µM*! | .
SMILES | G9a block | ALOX12 inh | BAZ2B inh | JMJD2A Tudor inh | Sfp inh | HP1b binding inh
O=C(C1CCCCN1S(=O)(=O)c1ccccc1)N1CCN(Cc2ccccc2)CC1 (stereo not drawn) | ? | ? | -1% | -25% | 22% | -7%
O=C1[C@H]2[C@H]3[C@H](O)[C@H](O)C/C(=N\OC[C@@H](O)COCc4ccco4)[C@@H]3CC[C@H]2C(=O)N1c1ccc(F)cc1F | 50µM* | . | -33% | . | 3% | .
O=C(Nc1cccc(-c2nc3ccccc3o2)c1)C1CCCC1 | . | -28% | . | . | . | .
COCCCNC(=O)C1CCCN(S(C)(=O)=O)C1 (stereo not drawn) | 71µM* | 18% | -12% | -1% | -26% | 25%
CC1CN(CCS(=O)(=O)c2cc(Cl)ccc2Cl)CC(C)O1 (stereo not drawn) | -12% | -5% | 2% | 1% | 6% | 18%
CCOC(=O)N1CCN(c2ncnc3c2[nH]c2ccc(F)cc23)CC1 | 7%[59 µM] | -16% | -3% | 3% | 19% | 25%
